Bioassay records: PubChem, several laboratories
ALR inh – inhibitors of human ALR sulfhydryl oxidase, primary screen, biochemical, H2O2 detection, HRP-luminol luminescence, single point | 3.8% of 290,000 active | purified ALR, DTT oxidation | AID 485317, 2010 | inhibition, % (concentration not given with the values);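 active = mean replicate inhibition above about 79%, with every replicate also reaching it, limit read from the data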
A3G deaminase – APOBEC3G DNA deaminase inhibitors, primary screen, biochemical, fluorescence, single-stranded DNA substrate, uHTS; DNA dC->dU-editing enzyme APOBEC-3G (Homo sapiens), Q9HC16; recombinant A3G, ssDNA deamination FAM/TAMRA fluorescence; inhibition, % at 20 µM; 0.28% of 330,000 active; AID 493012, 2011;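 active = inhibition of at least 40% at 20 µM, with no more than 30% in the related APOBEC3A deaminase screen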;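 also: plate controls were DMSO wells with A3G for no effect and wells lacking A3G enzyme for full effect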
PHOSPHO1 inh – PubChem AID 1565. recombinant PHOSPHO1, absorbance phosphatase assay. 1.1% of 290,000 active. inhibition, % at 13.3 µM; in the data active = inhibition above about 60%
Target sequence (Q8TCT1 whole entry, looked up): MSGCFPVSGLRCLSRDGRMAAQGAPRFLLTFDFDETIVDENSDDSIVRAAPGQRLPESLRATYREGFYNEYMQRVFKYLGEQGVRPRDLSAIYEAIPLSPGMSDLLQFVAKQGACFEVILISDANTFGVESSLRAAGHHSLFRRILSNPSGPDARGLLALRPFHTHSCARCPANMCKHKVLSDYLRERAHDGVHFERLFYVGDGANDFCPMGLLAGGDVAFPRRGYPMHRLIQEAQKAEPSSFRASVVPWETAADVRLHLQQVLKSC
rCAG RNA binder – binders of r(CAG) RNA repeats, primary screen, biochemical, fluorescence; r(CAG) RNA repeat, TO-PRO-1 dye displacement fluorescence; inhibition, % at 3 µM; 1.3% of 370,000 active;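 active = inhibition above the plate cutoff, the mean of all test compounds on that plate plus 3 SD, cut at about 35% in these data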;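 also: 0% = DMSO alone and 100% = 100 µM mitoxantrone as full dye displacement; higher means more dye released from RNA so lower well fluorescence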
APOBEC3A inh – APOBEC3A ssDNA deaminase inhibitors, primary screen, selectivity assay for APOBEC3G inhibitor project, biochemical, FAM/TAMRA oligo cleavage fluorescence; recombinant A3A, FAM/TAMRA ssDNA deamination fluorescence; 0.41% of 330,000 active; inhibition, % at 20 µM;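 active = at least 40% inhibition at 20 µM here, with at most 30% in a related deaminase screen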;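 also: plate controls were A3A with DMSO for no effect and wells lacking A3A enzyme for full effect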
Target sequence (P31941 whole entry, looked up): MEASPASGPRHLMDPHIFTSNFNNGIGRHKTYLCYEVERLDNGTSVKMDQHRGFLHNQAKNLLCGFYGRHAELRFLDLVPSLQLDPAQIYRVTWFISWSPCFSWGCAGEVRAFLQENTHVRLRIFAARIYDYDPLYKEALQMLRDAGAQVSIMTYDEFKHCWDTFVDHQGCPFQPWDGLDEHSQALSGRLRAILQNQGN
aDG glyco act – activators of alpha-DG glycosylation, primary screen, uHTS, Pro5-aDG cells, AlphaScreen; alpha-DG glycosylation AlphaScreen (IIH6); 0% Pro5, 100% B10-LARGE cell signal; activation, % at 10 µM; 0.22% of 360,000 active; AID 624168, 2012;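 active = activation of at least 8% versus controls, or a plate z-score of at least 8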;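 also: Pro5 are CHO cells carrying HIG-tagged alpha-DG that lacks glycosylation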
The depositor's hits bear a star. Sampled rows, rich in hits. Any-hit rate of the full collection: about 5.4%.

Results for CCc1nnc(NC(=O)CSc2nc3c(c(=O)n2C)SC(C)C3)s1 (centres undefined) ?
ALR inh: -28; A3G deaminase: -6; PHOSPHO1 inh: -3; rCAG RNA binder: 4; APOBEC3A inh: -7; aDG glyco act: 0

Results for O=C(CSc1ccc(Cl)cc1)Nc1ccc(NC(=O)c2ccco2)cc1 ?
ALR inh: 100*; A3G deaminase: -2; PHOSPHO1 inh: 10; rCAG RNA binder: 0; APOBEC3A inh: 1; aDG glyco act: 0

Results for Cc1cc(C)c2c(=O)n(CC(=O)NCCCN3CCOCC3)sc2n1 ?
ALR inh: 46; A3G deaminase: 54*; PHOSPHO1 inh: 37; APOBEC3A inh: -2; aDG glyco act: 0

What do the screens show for `N#Cc1ccccc1NC(=S)NC(=O)c1cccs1`?
ALR inh: 98*; A3G deaminase: -8; PHOSPHO1 inh: 10; rCAG RNA binder: 2; APOBEC3A inh: -5; aDG glyco act: 0

How did Cn1c(SCC(=O)NCCN2CCCCC2)nc2cccnc21 do in these assays?
rCAG RNA binder: 2

What do the screens show for `CCOC(=O)[C@]12Cc3c(cc(OC)c(OC)c3OC)[C@H]1N(C1CCCCC1)C(=O)c1cc(OC)ccc12`?
rCAG RNA binder: 0; aDG glyco act: 0

What do the screens show for `CCOc1ccc(-n2c(SCc3cccc4ccccc34)nnc2-c2ccc(C)cc2)cc1`?
rCAG RNA binder: 8

Results for Nc1[nH]c(C(=O)c2ccccc2)c(-c2ccccc2Br)c1C(=O)NCc1ccc(-c2ccccc2)cc1 ?
rCAG RNA binder: 18; aDG glyco act: 0

What do the screens show for `CC(NC(=O)NC(=O)c1cccc([N+](=O)[O-])c1)C1CC1` (centres undefined)?
ALR inh: -10; A3G deaminase: -1; PHOSPHO1 inh: 75*; rCAG RNA binder: -3; APOBEC3A inh: 3; aDG glyco act: 0

How did COc1ccc(C(=O)CSc2n[nH]c(C)n2)cc1[N+](=O)[O-] do in these assays?
ALR inh: 82*; A3G deaminase: -6; PHOSPHO1 inh: -79; rCAG RNA binder: 3; APOBEC3A inh: -1; aDG glyco act: 0

Results for COc1cc(CCNC2=CC(=O)c3ncccc3C2=O)ccc1O ?
rCAG RNA binder: 5; aDG glyco act: 6

Results for Cc1ccc(NC(=O)Cc2cccc(OC(F)(F)F)c2)c(S(=O)(=O)N2CCOCC2)c1 ?
rCAG RNA binder: -1

What do the screens show for `CCn1c(SCC(=O)Nc2cccc(C(C)=O)c2)nnc1C(C)C`?
ALR inh: 99*; A3G deaminase: -3; PHOSPHO1 inh: -3; rCAG RNA binder: 0; APOBEC3A inh: 0; aDG glyco act: 0

What do the screens show for `CC(/C=C1\SC(=O)N(CCCC(=O)O)C1=O)=C\c1ccccc1`?
ALR inh: 97*; PHOSPHO1 inh: -5; rCAG RNA binder: 10; aDG glyco act: 0

How did Cc1cc(C)nc(SCc2csc(-c3ccccc3)n2)n1 do in these assays?
ALR inh: 99*; A3G deaminase: 3; PHOSPHO1 inh: 12; rCAG RNA binder: -5; APOBEC3A inh: 1; aDG glyco act: 0

Results for CCOC(=O)Cn1cncc1-c1ccc([N+](=O)[O-])cc1 ?
ALR inh: 97*; A3G deaminase: -2; PHOSPHO1 inh: -10; rCAG RNA binder: 3; APOBEC3A inh: 0; aDG glyco act: 0

Results for CN(C)C(=O)CSc1nc(-c2cccs2)c(-c2cccs2)[nH]1 ?
ALR inh: 99*; A3G deaminase: -7; PHOSPHO1 inh: 16; rCAG RNA binder: 2; APOBEC3A inh: -2; aDG glyco act: 0

How did CCc1nc(SCc2cccnc2)[nH]c(=O)c1C do in these assays?
ALR inh: 99*; A3G deaminase: 2; PHOSPHO1 inh: -6; rCAG RNA binder: 6; APOBEC3A inh: 2; aDG glyco act: 0

How did CC(=O)Nc1ccc(N)cc1 do in these assays?
ALR inh: 89*; A3G deaminase: -9; rCAG RNA binder: 0; APOBEC3A inh: -1; aDG glyco act: 0

How did O=c1oc2ccccc2cc1-c1ccc(O)cc1 do in these assays?
ALR inh: 95*; A3G deaminase: -11; PHOSPHO1 inh: -3; rCAG RNA binder: 2; APOBEC3A inh: -3; aDG glyco act: 0

How did Cc1ccc(-n2nc(C)c(Sc3ccccc3[N+](=O)[O-])c2N)cc1 do in these assays?
ALR inh: 87*; A3G deaminase: -6; PHOSPHO1 inh: -20; rCAG RNA binder: 4; APOBEC3A inh: -1; aDG glyco act: 0

How did COC(=O)[C@]12C[C@H](CC(=O)NCC3CCCCC3)C(=O)N(CCC3=CCCCC3)C1=C[C@H](COCc1ccccc1)O[C@@H]2C do in these assays?
rCAG RNA binder: 7

Results for O=C(Nc1ccc(O)cc1)c1cc2n(n1)C(C(F)(F)F)CC(c1ccco1)N2 (centres undefined) ?
ALR inh: 99*; A3G deaminase: -6; PHOSPHO1 inh: 17; rCAG RNA binder: 4; APOBEC3A inh: -3; aDG glyco act: 0

Results for CCc1c(-c2ccc(F)cc2F)ncn1CCc1ccccc1OC ?
rCAG RNA binder: 0

How did O=C(CCc1ccccc1-c1ccccc1CCNC(=O)c1cccc(F)c1)NCc1ccccc1 do in these assays?
rCAG RNA binder: 8

Results for CCN(CC)c1ccc(/C=N/NC(=O)c2ccoc2C)c(O)c1 ?
ALR inh: 72; A3G deaminase: -5; PHOSPHO1 inh: 32; rCAG RNA binder: 7; APOBEC3A inh: 1; aDG glyco act: 0

How did CC(=O)NC(NC(=S)Nc1ccc(S(N)(=O)=O)cc1)C(Cl)(Cl)Cl (centres undefined) do in these assays?
A3G deaminase: -2; PHOSPHO1 inh: 20; rCAG RNA binder: 3; APOBEC3A inh: 3; aDG glyco act: 0

Results for Cc1ccc(S(=O)(=O)/N=C2/C=C(Sc3ncn[nH]3)C(=O)c3ccccc32)cc1 ?
ALR inh: -28; PHOSPHO1 inh: 73*; aDG glyco act: 0
